# Values joined by “and” are separate entries in the source; they are usually repeats but may differ in a detail not shown here. Equal entries are not always repeated. A number with no mark means an inactive call. Inconclusive results are not listed. Where a call stands in place of a potency, no number is given. Active and inactive are the calls of the source. Unless noted, the call rests on the fitted dose curve; in most records, active means well fitted curve in the direction sought with a large enough effect in the repeat runs; inconclusive means weak or mixed curves; inactive means no such curve, though single readings can be large; an effect the other way counts as inactive or inconclusive.
# Tests used:
# [1] = qHTS assay for small molecules that induce genotoxicity in human embryonic kidney cells expressing luciferase-tagged ATAD5 (AID 651632); further: nearly all actives have a fitted effect of over 15% in size
# Method in brief: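 Luminescent reporter readout, HEK293T ATAD5-luc line: 16 hr drug exposure (37C, 5% CO2) followed by Amplite, 30 min RT.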
# [2] = qHTS assay for small molecule agonists of the p53 signaling pathway - cell viability (AID 651633; calls by dose curve; further: nearly all actives have a fitted effect of over 30% in size; further: potency means the concentration at half of the fitted maximal effect)
# Method in brief: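 Viability counter-read: CellTiter-Glo luminescence (30 min, room temperature) in the same p53RE-bla plates. These plates had been exposed to compounds for 16 h at 37 C.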
# [3] = qHTS assay for small molecules that induce genotoxicity in human embryonic kidney cells expressing luciferase-tagged ATAD5 - cell viability (AID 651634; calls by dose curve; further: nearly all actives have a fitted effect of over 25% in size)
# Method in brief: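 Viability read: CellTiter-Fluor fluorescence, 30 min at 37C. Cells: HEK293T, luciferase-tagged ATAD5. Exposure: 15.5 hr, 37C, 5% CO2, compound or DMSO vehicle.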
# [4] = qHTS assay for small molecule disruptors of the mitochondrial membrane potential - cell viability (AID 720634; calls by dose curve;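 further: human HepG2 liver cancer cells; nearly all actives have a fitted effect of over 20% in size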)
# Method in brief: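 HepG2, 1 hr compound, 37 C. ATP luminescence via CellTiter-Glo, 30 min RT, same well as m-MPI.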
# [5] = qHTS assay for small molecule disruptors of the mitochondrial membrane potential (AID 720635); further: potency means the concentration at half of the fitted maximal effect
# Method in brief: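 Mitochondrial membrane potential tracked with Mito-MPS dye, red aggregates (ex 540/em 590 nm) against green monomers (ex 490/em 535 nm). Compound treatment 1 hr at 37C, dye 30 min in HepG2.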
# [6] = qHTS assay to test for compound auto fluorescence at 590 nm (red) in HepG2 cells (AID 720674)
# Method in brief: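 1 hr compound incubation on HepG2 cells, 37 C, 5% CO2; plate read ex 540 nm / em 590 nm; intensities reported as Rose Bengal sodium equivalents.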
# [7] = qHTS assay to test for compound auto fluorescence at 535 nm (green) in HepG2 cells (AID 720675)
# [8] = qHTS assay to test for compound auto fluorescence at 460 nm (blue) in HEK293 cells (AID 720678)
# Method in brief: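 Measured: blue fluorescence (Ex 405/Em 460 nm) of compound-treated HEK293 cells, incubated overnight at 37C with 5% CO2 and scaled to triamterene equivalents.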
# [9] = qHTS assay to test for compound auto fluorescence at 590 nm (red) in HEK293 cells (AID 720679)
# Method in brief: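 Using HEK293 cells at 2,000 per well, the screen added 23 nL of each compound after cell attachment and incubated overnight (37C, 5% CO2). The plate reader then captured red-label fluorescence, Ex/Em 540/590nm.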
# [10] = qHTS assay to test for compound auto fluorescence at 535 nm (green) in HEK293 cells (AID 720680)
# [11] = qHTS assay to test for compound auto fluorescence at 460 nm (blue) in HEK293 cell free culture (AID 720681)
# Method in brief: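 Blue fluorescence (Ex 405/Em 460 nm, triamterene-equivalent) was read immediately after pin transfer of compound or DMSO into medium (DMEM, 10% FBS) without cells.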
# [12] = qHTS assay to test for compound auto fluorescence at 535 nm (green) in HEK293 cell free culture (AID 720682)
# Method in brief: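 Intrinsic compound fluorescence is measured in culture medium containing 10% FBS, with excitation at 485 nm and detection at 535 nm, referenced to fluorescein.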
# [13] = qHTS assay to test for compound auto fluorescence at 590 nm (red) in HEK293 cell free culture (AID 720683)
# Method in brief: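 Red-channel autofluorescence of compounds in culture medium (DMEM, 10% FBS), no cells, measured at 540/590 nm. Rose Bengal sodium is the reference fluorophore for equivalence.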
# [14] = qHTS assay to test for compound auto fluorescence at 535 nm (green) in HepG2 cell free culture (AID 720686)
# [15] = target: Glucocorticoid receptor (Homo sapiens) (UniProt P04150); assay: qHTS assay to identify small molecule agonists of the glucocorticoid receptor (GR) signaling pathway (AID 720691; active means well fitted activation curve with a large enough effect in the signal ratio in the repeat runs, not every such curve was filed as active; the % refers to the signal ratio); details: GR-bla HeLa, beta-lactamase reporter ratio, 18 h; activation: at 62.4 µM (top of the series)
# Chain of Glucocorticoid receptor (Homo sapiens) (P04150 whole entry, looked up): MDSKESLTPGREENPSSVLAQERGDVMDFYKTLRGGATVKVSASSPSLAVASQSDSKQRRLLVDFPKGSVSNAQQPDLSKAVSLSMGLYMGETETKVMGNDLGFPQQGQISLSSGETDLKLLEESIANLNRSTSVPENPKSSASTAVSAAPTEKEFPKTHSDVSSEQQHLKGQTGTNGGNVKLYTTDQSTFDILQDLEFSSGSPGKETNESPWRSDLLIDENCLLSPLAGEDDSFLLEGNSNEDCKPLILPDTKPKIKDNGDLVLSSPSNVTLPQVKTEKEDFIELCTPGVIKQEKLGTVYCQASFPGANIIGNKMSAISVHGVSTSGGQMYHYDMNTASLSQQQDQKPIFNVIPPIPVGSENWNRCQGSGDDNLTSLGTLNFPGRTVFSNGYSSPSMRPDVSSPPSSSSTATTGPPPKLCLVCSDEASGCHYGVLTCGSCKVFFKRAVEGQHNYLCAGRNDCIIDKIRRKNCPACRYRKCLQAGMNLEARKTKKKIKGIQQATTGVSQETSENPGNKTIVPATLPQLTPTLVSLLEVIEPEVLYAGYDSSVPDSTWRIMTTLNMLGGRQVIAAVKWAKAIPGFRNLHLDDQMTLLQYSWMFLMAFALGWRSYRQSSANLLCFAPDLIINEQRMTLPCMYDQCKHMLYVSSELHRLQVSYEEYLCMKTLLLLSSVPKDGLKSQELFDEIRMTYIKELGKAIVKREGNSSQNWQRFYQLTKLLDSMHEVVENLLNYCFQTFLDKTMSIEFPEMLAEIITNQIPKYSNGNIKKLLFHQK
# Method in brief: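 qHTS in GR-bla HeLa cells: 4 h settling at 37 C/5% CO2, 18 h compound incubation at 37 C, 2 h LiveBLAzer B/G FRET substrate at room temperature, fluorescence intensity measured.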
# [16] = target: Glucocorticoid receptor (Homo sapiens) (UniProt P04150); assay: qHTS assay to identify small molecule antagonists of the glucocorticoid receptor (GR) signaling pathway (AID 720692; active means well fitted inhibition curve with a large enough effect in the signal ratio in the repeat runs, not every such curve was filed as active; the % refers to the signal ratio; further: potency means the concentration at half of the fitted maximal effect)
# Method in brief: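 Inhibition of glucocorticoid signalling is measured in HeLa cells with a GRE-controlled beta-lactamase reporter; cells are co-treated with compound and 5 nM dexamethasone (final) for 18 h before FRET substrate readout.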
# [17] = qHTS assay to test for compound auto fluorescence at 460 nm (blue) in HepG2 cell free culture (AID 720685)
# Method in brief: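 Compound (23 nL) or DMSO pinned into cell-free MEM with 10% FBS; blue fluorescence read at 405/460 nm excitation/emission, expressed as auto-fluorescence equivalency to triamterene.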
# [18] = qHTS assay to test for compound auto fluorescence at 460 nm (blue) in HepG2 cells (AID 720687)
# Method in brief: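 Blue-channel autofluorescence (Ex/Em 405/460 nm, triamterene-equivalent) was measured after 1 hr compound exposure at 37 C, 5% CO2. Cells were HepG2, plated overnight at 37 C in MEM plus 10% FBS.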
# [19] = qHTS assay to test for compound auto fluorescence at 590 nm (red) in HepG2 cell free culture (AID 720684)
# Method in brief: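 Steps: dispense MEM/10% FBS medium, no cells; pin compound or DMSO vehicle; read red channel, Ex/Em 540/590 nm. Output given as Rose Bengal sodium equivalents.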
# [20] = qHTS assay for small molecule agonists of the p53 signaling pathway (AID 651631; calls by dose curve; further: nearly all actives have a fitted effect of over 15% in size)
# Method in brief: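 Fluorescence intensity from cleaved LiveBLAzer B/G substrate (2 h, room temperature) served as the signal. Beforehand, HCT-116 reporter cells bearing p53 response elements were treated 16 h at 37 °C with DMSO-dissolved compounds.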
compound,measurement,setting,value
COS(C)(=O)=O,outcome,[1],inactive
same,Potency,[2],inactive
same,Potency,[3],inactive
same,Potency,[4],inactive
same,Potency,[5],inactive
same,outcome,[6],inactive
same,outcome,[7],inactive
same,outcome,[8],inactive
same,outcome,[9],inactive
same,outcome,[10],inactive
same,outcome,[11],inactive
same,outcome,[12],inactive
same,outcome,[13],inactive
same,outcome,[14],inactive
same,Potency,[15],inactive
same,Potency,[16],inactive
O=C(O)CCCCCCCCCCC(=O)O,outcome,[1],inactive
same,Potency,[2],inactive
same,Potency,[4],inactive
same,Potency,[5],inactive
same,outcome,[6],inactive
same,outcome,[7],inactive
same,outcome,[8],inactive
same,outcome,[9],inactive
same,outcome,[10],inactive
same,outcome,[11],inactive
same,outcome,[12],inactive
same,outcome,[13],inactive
same,outcome,[14],inactive
same,Potency,[15],inactive
same,Potency,[16],inactive
OC[C@H]1O[C@@](CO)(O[C@H]2O[C@H](CO)[C@@H](O)[C@H](O)[C@H]2O)[C@@H](O)[C@@H]1O,outcome,[1],inactive
same,Potency,[3],inactive
same,outcome,[6],inactive
same,outcome,[7],inactive
same,outcome,[8],inactive
same,outcome,[9],inactive
same,outcome,[10],inactive
same,outcome,[11],inactive
same,outcome,[12],inactive
same,outcome,[13],inactive
same,outcome,[17],inactive
same,outcome,[14],inactive
same,outcome,[18],inactive
O=C(O)CCCC[C@@H]1SC[C@@H]2NC(=O)N[C@@H]21,outcome,[1],inactive
same,Potency,[2],inactive
same,Potency,[3],inactive
same,Potency,[5],inactive
same,outcome,[6],inactive
same,outcome,[7],inactive
same,outcome,[8],inactive
same,outcome,[9],inactive
same,outcome,[10],inactive
same,outcome,[11],inactive
same,outcome,[12],inactive
same,outcome,[13],inactive
same,outcome,[19],inactive
same,outcome,[17],inactive
same,outcome,[14],inactive
same,outcome,[18],inactive
same,Potency,[16],inactive
Cc1occc(=O)c1O,outcome,[1],inactive
same,Potency,[2],inactive
same,Potency,[3],inactive
same,Potency,[4],inactive
same,Potency,[5],inactive
same,outcome,[6],inactive
same,outcome,[7],inactive
same,outcome,[8],inactive
same,outcome,[9],inactive
same,outcome,[10],inactive
same,outcome,[11],inactive
same,outcome,[12],inactive
same,outcome,[13],inactive
same,outcome,[19],inactive
same,outcome,[17],inactive
same,outcome,[14],inactive
CCN(CC)CCCC(C)Nc1ccnc2cc(Cl)ccc12 (configuration not stated),outcome,[1],inactive
same,"activity, negative = cytotoxicity",[3],-6.84% [at 8.08 µM]
same,outcome,[6],inactive
same,outcome,[7],inactive
same,outcome,[8],inactive
same,outcome,[9],inactive
same,outcome,[10],inactive
same,outcome,[11],inactive
same,outcome,[12],inactive
same,outcome,[13],inactive
same,outcome,[19],inactive
same,outcome,[17],inactive
same,outcome,[14],inactive
same,outcome,[18],inactive
same,Potency,[15],inactive
same,Potency,[16],inactive
CC1=CCC2CC1C2(C)C (configuration not stated),outcome,[1],inactive
same,Potency,[2],inactive
same,outcome,[6],inactive
same,outcome,[7],inactive
same,outcome,[8],inactive
same,outcome,[9],inactive
same,outcome,[10],inactive
same,outcome,[11],inactive
same,outcome,[12],inactive
same,outcome,[13],inactive
same,outcome,[14],inactive
same,outcome,[18],inactive
O=C(Oc1ccccc1)c1ccccc1,outcome,[1],inactive
same,Potency,[2],inactive
same,Potency,[3],inactive
same,Potency,[4],inactive
same,Potency,[5],inactive
same,outcome,[6],inactive
same,outcome,[7],inactive
same,outcome,[8],inactive
same,outcome,[9],inactive
same,outcome,[10],inactive
same,outcome,[11],inactive
same,outcome,[12],inactive
same,outcome,[13],inactive
same,outcome,[19],inactive
same,outcome,[17],inactive
same,outcome,[14],inactive
same,outcome,[18],inactive
NNc1nncc2ccccc12,Potency,[20],inactive
same,Potency,[2],inactive
same,Potency,[4],inactive
same,outcome,[6],inactive
same,outcome,[7],inactive
same,outcome,[8],inactive
same,outcome,[9],inactive
same,outcome,[10],inactive
same,outcome,[11],inactive
same,outcome,[12],inactive
same,outcome,[13],inactive
same,outcome,[19],inactive
same,outcome,[17],inactive
same,outcome,[14],inactive
same,Potency,[16],inactive
CCCCCCCCC/C=C/CC1CC(=O)OC1=O (configuration not stated),Potency,[2],inactive
same,Potency,[3],inactive
same,outcome,[6],inactive
same,outcome,[7],inactive
same,outcome,[8],inactive
same,outcome,[9],inactive
same,outcome,[10],inactive
same,outcome,[11],inactive
same,outcome,[12],inactive
same,outcome,[13],inactive
same,outcome,[17],inactive
same,outcome,[14],inactive
same,outcome,[18],inactive
same,Potency,[16],49 µM (active)
CCCCCCCCCCCCOCCO,outcome,[1],inactive
same,Potency,[2],inactive
same,Potency,[3],inactive
same,Potency,[4],inactive
same,outcome,[6],inactive
same,outcome,[7],inactive
same,outcome,[8],inactive
same,outcome,[9],inactive
same,outcome,[10],inactive
same,outcome,[11],inactive
same,outcome,[12],inactive
same,outcome,[13],inactive
same,outcome,[17],inactive
same,outcome,[14],inactive
same,outcome,[18],inactive
CC[C@H](C)C(=O)O[C@H]1C[C@@H](C)C=C2C=C[C@H](C)[C@H](CC[C@@H]3C[C@@H](O)CC(=O)O3)[C@H]21,outcome,[1],inactive
same,Potency,[2],29.8 µM (active) and 69.6 µM (active)
same,Potency,[3],inactive
same,Potency,[5],18.8 µM (active) and 62 µM (active) and 60.8 µM (active)
same,outcome,[6],inactive
same,outcome,[7],inactive
same,outcome,[8],inactive
same,outcome,[9],inactive
same,outcome,[10],inactive
same,outcome,[11],inactive
same,outcome,[12],inactive
same,outcome,[13],inactive
same,outcome,[19],inactive
same,outcome,[14],inactive
same,outcome,[18],inactive
same,Potency,[16],21.3 µM (active)

# From PubChem BioAssay (Tox21)
